BaF3 tox: parental Ba/F3 viability inhibition as JAK2V617F counter-screen; CellTiter-Glo ATP luminescence; hit rate 1.1% among 220,000; inhibition, % at 5.6 µM;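 active means inhibition above a per-campaign cutoff, the mean inhibition of all tested compounds plus 3 SD, cut at about 27% in these data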;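 further: 0% = DMSO wells and 100% = JAK Inhibitor I control wells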
aSyn 5UTR inh: 5' untranslated region of α-synuclein, MLPCN primary screen. inhibition, % (tested at 7.5 µM). hit rate 0.82% among 300,000. alpha-synuclein 5'UTR reporter, inhibitor activity; in the data active means inhibition above about 60%; inconclusive means no clear call, values can overlap the other calls;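 further: H4 neuroglioblastoma cells stably carrying SNCA 5'UTR luciferase fusion; 0% = DMSO wells and 100% = positive control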
IEC-6 tox: kills IEC-6 intestinal cells in KLF5 counter-screen | IEC-6 cytotoxicity, luminescence viability | inhibition, % at 5 µM | hit rate 0.78% among 290,000 | AID 1825; in the data active means inhibition above about 22%;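 further: 0% = plate median of test compound wells and 100% = cytotoxic reference compound wells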
APP transl inh: APP translation inhibition; inhibition, % at 2 µM; AID 1285; hit rate 0.82% among 190,000; SH-SY5Y APP 5'UTR-luciferase reporter, luminescence;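 active means inhibition above a set limit, derived from the sample mean plus 3 SD, cut at about 45% in these data; inconclusive means one replicate passes the limit while the other fails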
Ba/F3 V617F tox: loss of viability in JAK2V617F-driven Ba/F3 cells. Ba/F3 EpoR-JAK2V617F viability, ATP luminescence. inhibition, % at 5.6 µM. hit rate 1.1% among 220,000;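 active means inhibition above the campaign mean plus 3 SD over all tested compounds, cut at about 24% in these data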;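 further: cytokine-independent growth of Ba/F3 cells driven by EpoR plus mutant JAK2; 0% = DMSO-treated cells and 100% = JAK inhibitor I control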
KLF5 inh: suppresses KLF5 promoter-driven expression | DLD-1 KLF5 promoter-luciferase reporter, luminescence | inhibition, % at 5 µM | hit rate 0.23% among 290,000;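 active means inhibition above a per-plate limit of that plate's mean compound inhibition plus 3 SD, cut at about 60% in these data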;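 further: 0% = DMSO wells and 100% = LY294002 at 200 µM; higher means less KLF5 promoter-driven luciferase light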
* = called active by the depositor; ? = inconclusive; · = no result shown. Rows were chosen to be rich in hits. Some 2.2% of all compounds tested hit in one or more screens of this group.

SMILES	BaF3 tox	aSyn 5UTR inh	IEC-6 tox	APP transl inh	Ba/F3 V617F tox	KLF5 inh
CC[N+](C)(C)CCN(Cc1ccc(Cl)cc1)c1ccccn1	38.6*	0.3	-3.4	-11.5	27.3*	-11.2
CCC(=O)NC(c1ccccc1OC)c1ccc2cccnc2c1O (configuration not stated)	68.2*	79.9*	19.1	88.8*	60.7*	35.4
COc1cc(C(=O)N/N=C/c2cn(Cc3cccc(F)c3)c3ccccc23)ccc1O	·	62.1*	1.7	·	·	-12.7
O=C(NCCCN1CCCC1)c1ccc(CS(=O)(=O)c2c(Cl)cccc2Cl)o1	·	-18.6	-1.2	·	·	-4.6
CCOC(=O)CC1COCCN1C(=O)c1ccc2oc(Cc3ccccc3)nc2c1 (configuration not stated)	·	-131.6	-8.8	·	·	-71.2
COc1ccc(-n2nnnc2SCC(=O)NCCc2ccccc2)cc1OC	5.9	7.1	-4.5	-5.5	-1.3	-18.4
O=C(Nc1ccccc1)c1cccc(N2C(=O)C3C4C=CC(C5CC45)C3C2=O)c1 (configuration not stated)	·	-20.3	1.5	·	·	-33.4
Nc1c(C(=O)Nc2ccc(S(=O)(=O)N3CCCC3)cc2)sc2nc3ccc(OC(F)(F)F)cc3cc12	7.0	109.2*	-1.5	72.6*	-3.3	11.7
CCC(=O)Nc1ccc(NC(=O)c2ccco2)cc1	1.4	-136.0	-0.4	-39.6	-2.4	-116.9
Cc1ccc(S(=O)(=O)Nc2cccc3ncccc23)s1	4.1	27.3	93.5*	56.1*	2.6	24.2
C(C#CCCCCCCCCC[n+]1ccccc1)#CCCCCCCCCC[n+]1ccccc1	·	73.3*	51.0*	·	·	46.0
COc1cc(OC)cc(-c2nnc(SCC(=O)Nc3cc(C)on3)o2)c1	94.8*	·	-5.3	-8.4	1.3	-18.6
Oc1c(CN2CCc3ccccc3C2)cc(Cl)c2cccnc12	3.9	90.8*	-5.4	22.2	0.3	-6.6
O=C(Nc1ccc(OC(F)F)cc1)c1ncc(Cl)c(Cl)c1Cl	0.4	-54.3	10.1	2.4	-1.8	23.3
C(=N\Nc1nncc2ccccc12)/c1ccccn1	·	97.8*	3.2	·	·	56.2
CCC(C)(C)n1nnnc1CN1CCC(c2nc3ccc(C)cc3[nH]2)CC1	2.5	21.8	10.8	-1.2	-3.6	-44.3
CCn1c2ccccc2c2nnc(SCC(=O)Nc3c(C)n(C)n(-c4ccccc4)c3=O)nc21	1.9	12.8	5.7	-25.5	-0.1	-5.8
Cn1c(=O)c2c(nc(NCc3ccco3)n2C/C=C/c2ccccc2)n(C)c1=O	·	90.4*	·	·	·	·
C=CCOc1c(Cl)cc(CNc2ccc(N(C)C)cc2)cc1OC	3.4	-16.7	-7.5	-66.7	-4.5	-5.2
COc1cccc(NC(=O)c2ccc3c(c2)C(=O)N(CC2CCCO2)C3=O)c1 (configuration not stated)	·	26.5	4.2	·	·	-20.0
CCOC(=O)C1CCCCN1C(=O)CCc1c(C)nc2cc(-c3ccccc3)nn2c1C (configuration not stated)	3.2	75.9*	-2.8	51.9*	-0.7	-12.8
Cc1cc(C(=O)N/N=C/c2cc(Br)ccc2OC(=O)c2ccc(Br)cc2)n[nH]1	4.3	84.0*	-0.8	31.9	2.6	-4.0
CCCCOn1c(C)c(C(=O)OCC)c2c3nonc3ccc21	0.7	9.6	1.5	-18.2	-1.1	-5.4
COC(=O)c1nn(-c2ccc(OC)cc2)c(=O)cc1O	7.0	20.7	-0.1	4.0	0.4	9.4
CCCCNS(=O)(=O)c1ccc(S(=O)(=O)NCc2ccncc2)cc1	38.9*	-5.2	1.6	4.3	33.5*	-34.2
SMILES	BaF3 tox	aSyn 5UTR inh	IEC-6 tox	APP transl inh	Ba/F3 V617F tox	KLF5 inh
O=C(c1ccccc1)N1CCC(c2nc(-c3ccc(S(=O)(=O)NCC4CCCO4)cc3)no2)CC1 (configuration not stated)	4.9	28.2	1.8	·	3.1	-19.4
O=C(CSc1nccc(=O)[nH]1)Nc1ccc(N2CCOCC2)cc1	·	13.3	3.8	·	·	-6.4
CC(=O)N(C(C)=O)c1ncc2c([nH]c3ccccc32)c1C#N	-1.6	64.8*	0.7	-14.3	-3.8	-3.1
NNC(=O)C1CCCN1S(=O)(=O)c1ccc(Cl)cc1 (configuration not stated)	58.5*	-5.5	-6.5	23.5	-3.4	-19.3
O=C(Oc1ccc2c(c1)OCO2)c1cc2c(s1)CCC2	3.2	-16.8	-3.6	55.5*	2.1	-14.1
COc1ccc(N(C)S(=O)(=O)c2ccc3c(c2)NC(=O)CC(=O)N3)c(OC)c1	·	-15.7	-1.3	·	·	-8.3
COc1ccc(Cl)cc1C(Nc1cccnc1)c1ccc2cccnc2c1O (configuration not stated)	0.2	51.6	12.1	-4.1	9.2	57.4
CCOC(=O)c1cnc(-n2nc(C)cc2C)nc1NNc1nc(-c2ccccc2)cc(-c2ccccc2)n1	3.5	81.7*	-5.0	23.4	-0.5	2.1
CS(=O)(=O)N(CC(=O)N1CCc2ccccc2C1)c1ccc2c(c1)OCO2	92.8*	-9.9	6.4	-15.3	0.8	3.0
COc1ccc(SC[C@H](Cc2ccccc2)N2CCN(C)CCC2=O)cc1	·	-24.0	·	·	·	·
O=C1CSC(c2ccc(Cl)cc2)N1C1CCCCC1 (configuration not stated)	40.0*	21.2	3.0	-5.6	2.4	-9.1
O=C(O)/C=C/c1ccc2ccccc2n1	1.2	-64.2	-1.0	-2.4	-2.3	-16.4
C=CCNc1nc(N)c([N+](=O)[O-])c(N2CCCCCC2)n1	·	69.3*	-4.3	·	·	-11.7
O=S(=O)(Nc1nc2ccccc2nc1N1CCc2ccccc2C1)c1ccc(Cl)cc1	-0.3	86.2*	-4.7	-21.2	-2.5	-12.7
Cc1cc(NC(=O)CSc2nnc(-c3ccc(O)cc3)o2)no1	-1.7	-50.7	-5.6	·	-4.9	-61.5
CCC1(C)N=C(N)Nc2nc3cc(C)c(C)cc3n21 (configuration not stated)	84.9*	-1.7	-5.3	·	73.1*	-13.3
O=C(Nc1ccc(-c2nc3ccccc3[nH]2)cc1)c1ccc2c(c1)OCO2	10.3	-102.5	-0.2	-45.1	-1.7	-133.1
O=C(CSc1nnc(COc2ccc(Cl)cc2)o1)N1CCCC1	·	12.4	-3.9	·	·	-7.9
CNC(=O)NC(=O)C(C)OC(=O)c1ccc(Cl)c(S(=O)(=O)Nc2ccc(F)cc2)c1 (configuration not stated)	-4.9	-12.1	-0.3	·	0.8	-1.1
Clc1ccc(-c2c[n+]3c(n2-c2ccccc2)SCC3)cc1	88.1*	-3.2	4.6	-17.6	66.8*	-10.1
Cc1cc(N2CCN(c3ccc([N+](=O)[O-])c4cccnc34)CC2)c2ccccc2n1	0.7	83.7*	-16.6	18.3	0.7	-22.7
COc1ccc(CCN2CCC(Nc3nc4ccccc4n3Cc3ccc(F)cc3)CC2)cc1	40.7*	102.5*	4.2	2.8	74.9*	-28.6
COc1cc(CNc2nc(C)c([N+](=O)[O-])c(C)c2C#N)cc(OC)c1OC	3.0	7.0	4.5	4.4	-1.0	-12.0
O=C(CSc1nnc2ccc(-c3cccnc3)nn12)Nc1ccccc1F	·	24.0	·	·	·	·
O=[N+]([O-])c1cccc(NC(=S)Nc2nc(-c3ccccc3Cl)cs2)c1	·	14.3	6.6	·	·	-69.6

Screens (PubChem)
